Source: PubChem BioAssay
Only some compounds are listed: those with a hit (about 22% of all), similar ones and a draw of the others.
CYP2C9 activ: increases human cytochrome P450 2C9 activity; recombinant CYP2C9, luciferin-H conversion, luminescence; active compounds read high; factor 1 = untreated enzyme, 0 = blocked; activation factor at 5 µM; P11712; actives 1.4% (n = 96,000); AID 1024;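 active = activation factor of 2 or more for CYP2C9 at a 5 µM dose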;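 also: 0 = sulfaphenazole-blocked wells and 1 = vehicle-only wells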
Measles CPE: protection of cells from measles virus. Measles virus-infected cells, CPE protection, absorbance. protection (pct of control), % at 4 µM. actives 1.5% (n = 140,000); in the data active = protection mostly above about 24%, no sharp cut-off; inactive = mostly below about 26%
CYP2C9 inh: human CYP2C9 inhibition. P11712. CYP2C9 Supersomes, luciferin-H conversion, luminescence. inhibition, % at 5 µM. actives 20% (n = 96,000). AID 777;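 active = blocking of liver enzyme CYP2C9 beyond about 50% at 5 µM, limit read from the data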
CYP2C19 inh: inhibitors of human CYP2C19; P33261; CYP2C19 Supersomes, luciferin-H EGE luminescence, 30 min; inhibition, % at 5 µM; actives 21% (n = 96,000);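 active = CYP2C19 inhibition above a set limit at 5 µM in the primary screen, cut at about 50% in these data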;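 also: plate controls were negative control wells for no effect and 2.5 mM tranylcypromine positive control for full effect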
Target sequence (P33261 whole entry, looked up): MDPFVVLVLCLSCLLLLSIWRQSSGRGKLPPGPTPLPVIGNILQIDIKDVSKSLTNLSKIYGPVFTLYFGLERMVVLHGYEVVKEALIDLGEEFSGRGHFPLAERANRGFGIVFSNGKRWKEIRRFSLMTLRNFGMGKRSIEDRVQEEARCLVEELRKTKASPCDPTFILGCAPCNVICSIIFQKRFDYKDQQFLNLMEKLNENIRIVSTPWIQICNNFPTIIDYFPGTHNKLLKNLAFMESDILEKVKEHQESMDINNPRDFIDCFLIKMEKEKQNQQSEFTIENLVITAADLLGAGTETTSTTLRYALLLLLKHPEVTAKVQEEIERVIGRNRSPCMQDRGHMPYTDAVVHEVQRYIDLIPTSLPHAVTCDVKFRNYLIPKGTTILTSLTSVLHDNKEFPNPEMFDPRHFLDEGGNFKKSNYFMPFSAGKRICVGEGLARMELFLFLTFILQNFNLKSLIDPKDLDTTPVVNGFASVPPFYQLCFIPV
CYP2C19 activ: increases human CYP2C19 enzyme activity. activation factor at 5 µM. 96,000 tested, under 10 active. recombinant CYP2C19, luciferin-H EGE luminescence; active compounds read high; 0 = fully inhibited enzyme, 1 = untreated enzyme. P33261;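 active = activation factor of at least 2 at 5 µM in the primary screen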;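 also: 0 = wells with 2.5 mM tranylcypromine and 1 = vehicle-only wells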
Starred values were filed as active, the others as inactive; · = not tested or not shown.

SMILES | CYP2C9 activ | Measles CPE | CYP2C9 inh | CYP2C19 inh | CYP2C19 activ
O=C(CNCCC1=CCCCC1)Nc1ccccc1N1CCCCC1 | 0.1 | 3.0 | 86.4* | 92.6* | 0.1
CCn1c(SCC(=O)Nc2nc3ccc(C)cc3s2)nc2c(c1=O)SC(C)C2 (stereo not drawn) | 0.2 | 6.1 | 77.3* | 69.4* | 0.3
COCCOC(=O)c1[nH]c2c(c1C)C(=O)CC(c1ccc(N(C)C)cc1)C2 (stereo not drawn) | 0.1 | 11.3 | 93.2* | 88.2* | 0.1
CC(C)CN1C(=O)NC(NC(=O)c2ccco2)(C(F)(F)F)C1=O (stereo not drawn) | 0.8 | 3.9 | 16.2 | 55.5* | 0.4
Cc1cccc(Oc2ccccc2N)c1 | 1.2 | 1.2 | -22.1 | 34.1 | 0.7
CCOc1ccc(NC(=O)CN(Cc2ccccc2)S(C)(=O)=O)cc1 | · | 6.0 | · | · | ·
CCC(C)NC(=O)c1ccc2c(SCC(=O)O)c3c(nc2c1)CCCC3 (stereo not drawn) | · | 1.6 | · | · | ·
COc1nc(-c2ccccc2Cl)ccc1C#N | 0.8 | 9.6 | 16.2 | 22.4 | 0.8
O=C(NCC1CCCO1)NC1(C(F)(F)F)Oc2ccccc2O1 (stereo not drawn) | 1.4 | 16.4 | -44.5 | 22.3 | 0.8
C/C(CCN1CCc2nc(-c3ccccc3)c(-c3ccccc3)cc2C1)=N\O[C@@H](C)c1cc(-c2c(C)cc(C)cc2C)no1 | · | 4.6 | · | · | ·
Cc1cccc(NC(=O)Cn2c(=O)n(Cc3ccco3)c(=N)c3c4c(sc32)COC(C)(C)C4)c1 | 0.4 | 2.9 | 60.6* | 58.7* | 0.4
O=C(Nc1cccnc1)c1cccs1 | 1.1 | 7.5 | -7.9 | 4.2 | 1
CCCc1nc2ccccc2c(C(=O)O)c1CC | 1 | 0.8 | 1.3 | 1.7 | 1
CN(C)c1ccc(C(=S)N2CCOCC2)cc1Br | 2.4* | 32.8 | -142.0 | 30.3 | 0.7
CCN(CC)C(=S)SCC(=O)NC12CC3CC(CC(C3)C1)C2 | · | 1.7 | · | · | ·
CCCCNC(=O)c1cc2c(=O)n3cccc(C)c3nc2n(CCN2CCOCC2)c1=N | 0.9 | 19.1 | 8.6 | -5.5 | 1.1
N#CCn1c(C2CCCCC2)nc2ccccc2c1=O | 0.3 | 4.8 | 65.1* | 70.2* | 0.3
CCCCC(=O)Nc1nn(C)c2nc3c(C)cccc3cc12 | 1.5 | 0.7 | -46.1 | -2.9 | 1
C=CCNC(=O)c1onc(CSc2ccccc2CC)c1C(=O)O | 0.2 | 15.0 | 79.8* | 3.9 | 1
Cc1nn(-c2ccccc2)c(C)c1/C=N/NC(=O)c1cccs1 | · | 7.2 | · | · | ·
CCOC(=O)C1CCCN(c2nc3ccccc3nc2C(C#N)C(=O)OC(C)C)C1 (stereo not drawn) | · | 5.6 | · | · | ·
Cc1ccc(N(CCCCN2C(=O)c3ccccc3C2=O)C(=O)c2cccc([N+](=O)[O-])c2)cc1 | 0.4 | 13.7 | 61.0* | 64.3* | 0.4
CCc1ccc(NC(=O)CSc2nc3c(c(=O)n(C)c(=O)n3C)n2C)cc1 | · | 6.2 | · | · | ·
Cc1ccccc1C(=O)NNC(=S)NC(=O)COc1ccccc1 | 0.1 | 3.7 | 88.9* | 55.3* | 0.4
CCOc1ccc(N(CC(=O)NC(C)(C)C)C(=O)c2ccco2)cc1 | 0.1 | 1.6 | 89.9* | 21.6 | 0.8
SMILES | CYP2C9 activ | Measles CPE | CYP2C9 inh | CYP2C19 inh | CYP2C19 activ
O=c1cc(-c2ccccc2)nc(SCc2ccc(Cl)cc2)[nH]1 | 0.8 | 1.2 | 24.7 | 53.9* | 0.5
CC(C(=O)OCC(=O)Nc1ccc(S(=O)(=O)N2CCCCC2)cc1)N1C(=O)c2ccccc2C1=O (stereo not drawn) | 0.1 | 3.6 | 92.5* | 22.4 | 0.8
O=C(CC(C(=O)N1CCc2ccccc21)n1ccnc1)NCC1CCCO1 (stereo not drawn) | 0.3 | 3.1 | 65.3* | 35.4 | 0.6
COc1ccc(CC(=O)NC(c2ccccc2)c2ccccc2)cc1S(=O)(=O)N1CCOCC1 | 0.7 | 18.4 | 26.6 | -12.0 | 1.1
NC(=O)[C@H]1CC2(CC(c3cccc(NC(=O)c4ccccc4)c3)=NO2)CN1C(=O)[C@H]1CCC(=O)N1 (stereo partly drawn) | 1.1 | 13.7 | -8.2 | -9.0 | 1.1
COc1ccc(NC(=O)NCc2ccccn2)cc1 | · | 17.4 | · | · | ·
Cc1ccc(C)c(S(=O)(=O)N/N=C/c2ccc(C(=O)O)cc2)c1 | · | 8.7 | · | · | ·
C=CCn1c(SCC(=O)Nc2ccccc2)nnc1-c1cccc(S(=O)(=O)N2CCOCC2)c1 | 0.5 | 16.1 | 54.7* | 66.5* | 0.3
CCOC(=O)c1oc2cc(O)ccc2c(=O)c1-c1csc(C)n1 | 1 | 6.8 | 4.5 | -8.7 | 1.1
CCOc1ccc(S(=O)(=O)N2CCN(C(=O)c3cc4c(s3)CCCC4)CC2)cc1 | · | 23.6 | · | · | ·
COc1ccc(NC(C)=O)c2nc(C)c(C)nc12 | 0.8 | 14.5 | 22.4 | -1.7 | 1
COCCn1c(SCC(=O)c2[nH]c(C)c(C(C)=O)c2C)nc2ccccc21 | 0.2 | 4.9 | 77.8* | 95.0* | 0.1
Cc1ccc2cc(CN(CCN3CCCC3)C(=O)Nc3ccccc3)c(=O)[nH]c2c1C | 0.9 | 5.0 | 8.4 | -1.6 | 1
Clc1ccc(CSc2nnc(/C=C/c3ccccc3)o2)cc1 | 0.9 | 3.2 | 14.1 | 8.9 | 0.9
O=C(NS(=O)(=O)c1ccc2c(c1)OCCO2)c1ccccc1 | 0.4 | 8.2 | 58.4* | -7.1 | 1.1
Cc1ccc(N(CC(=O)NCc2ccc3c(c2)OCO3)S(C)(=O)=O)cc1 | 0.5 | 5.4 | 45.4 | 55.2* | 0.4
COCON1C(=O)CN(C(C)=O)C1c1ccc(Cl)cc1Cl (stereo not drawn) | 1 | 11.3 | -2.3 | 34.5 | 0.7
OC(COc1ccc(Br)cc1)CN1CCOCC1 (stereo not drawn) | 1 | 35.1 | 2.8 | 21.1 | 0.8
Cc1ccc2c(c1)sc[n+]2Cc1ccccc1 | 0.3 | 7.0 | 68.2* | 65.7* | 0.3
O=C(CSCc1ccccc1)Nc1cccc(F)c1 | · | 1.0 | · | · | ·
COCCn1c(SCCCc2ccccc2)nc2c1c(=O)[nH]c(=O)n2C | 0.4 | 5.5 | 59.3* | 43.4 | 0.6
CCCOc1ccc(-c2nc(C#N)c(NCC3CCCO3)o2)cc1 (stereo not drawn) | 0.8 | 0.8 | 23.0 | 3.5 | 1
CN(c1ccc(OCC(=O)NC2CCCC2)cc1)S(=O)(=O)c1cccs1 | 0.3 | 17.5 | 71.9* | 13.0 | 0.9
O=C(O)c1oc2ccccc2c1-n1cccc1 | 1 | 27.1* | -3.7 | -2.0 | 1
O=C(Nc1ccc(CN2CCOCC2)cc1)c1cccs1 | 1.1 | 1.3 | -12.3 | -12.7 | 1.1
SMILES | CYP2C9 activ | Measles CPE | CYP2C9 inh | CYP2C19 inh | CYP2C19 activ
CN(C)c1ccc(-c2nn3c(-c4ccc(Cl)cc4)nnc3s2)cc1 | 0.7 | 27.2 | 31.2 | 19.8 | 0.8
COc1cccc(-c2csc(NC(=O)C3CC3)n2)c1 | 0.8 | 8.8 | 23.9 | 13.2 | 0.9
CC12CC(c3ccccc3O1)C(C(=O)NCc1ccccc1)C(=O)N2 (stereo not drawn) | 0.8 | 1.8 | 20.6 | 60.4* | 0.4
COc1ccc(C2c3c(oc4ccc(C)cc4c3=O)C(=O)N2c2cc(C)ccn2)cc1OC (stereo not drawn) | 0.4 | 8.8 | 63.5* | 7.8 | 0.9
CCOC(=O)c1nn(-c2ccc(OCC)cc2)c(C)c1C(C)=O | · | 2.7 | · | · | ·
COc1cccc(-n2nc(C(C)=O)c(C#N)c2-c2ccco2)c1 | · | 1.5 | · | · | ·
